Source: PubChem BioAssay (NCATS)
A number with no mark means an inactive call. Activity calls are given as the source filed them. The rule behind the calls is not given here.

Test system: HIV-1 nucleocapsid protein NCp7 (binding to TG oligonucleotide)
Experiment: HIV Nucleocapsid (AID 346);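 note: potency is for inhibitors that block NC binding and lower polarization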
Conditions: HIV-1 NC / fluorescein-TGTGTGTG probe, fluorescence polarization
Procedure, shortened: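 Fluorescence polarization binding of 100 nM HIV-1 NC to 10 nM fluorescein-labelled TG4xF oligonucleotide. Buffer was Hepes pH 7.5 with 250mM NaCl, 1uM ZnCl2, TCEP and 2-mercaptoethanol. Compounds were incubated 1 hr at room temperature before the read.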
Potency is the fitted concentration of half-maximal effect.

SMILES	Potency
COc1cccc(Cn2c(=O)c(-c3cccs3)nc3cnc(Nc4ccccc4)nc32)c1	> 20 µM
CN(C)C(=O)c1ccc(-c2nccc(NCc3cccnc3)n2)cc1	> 20 µM
O=C(c1cc(C(F)(F)F)cc(C(F)(F)F)c1)N1CCC2(CC1)CCN(c1ccccn1)CC2	> 20 µM
O=C(Nc1cccc(F)c1)N1CCC2(CC1)CCN(C(=O)c1cnccn1)CC2	> 20 µM
N#CCCn1c(=O)c(-c2ccccc2)nc2cnc(Oc3cccc(Cl)c3)nc21	> 20 µM
CC(=O)N1CCC2(CC1)CN(c1ccccn1)C2	> 20 µM
O=C(c1cnccn1)N1CCC2(CCN(Cc3ccncc3)CC2)CC1	> 20 µM
COCCNc1ccnc(-c2ccccc2CN(C)C)n1	> 20 µM
COc1ccc(CNc2ncnc3ccc(-c4ccc(N(C)C)cc4)cc23)c(OC)c1	> 20 µM
CC(=O)N1CCC2(CCN(Cc3ccccc3)CC2)CC1	> 20 µM
Cc1noc(C)c1-c1ccc2ncnc(NCCN3CCOCC3)c2c1	> 20 µM
O=c1c(-c2ccc(Cl)cc2)nc2cnc(N3CCNCC3)nc2n1Cc1ccc(F)cc1	> 20 µM
CNc1ncncc1-c1ccccc1C	> 20 µM
CN1CCN(c2nc(-c3cccc(NS(C)(=O)=O)c3)nc3ccccc23)CC1	> 20 µM
COc1ccc(C(=O)N2CCC3(CCCN(c4ccccc4)C3)CC2)cc1	> 20 µM
COc1ccc(Oc2ncc3nc(-c4ccc(F)cc4)c(=O)n(CCC#N)c3n2)cc1	> 20 µM
N#Cc1cccc(NC(=O)N2CCCC3(CCN(C(=O)c4ccncc4)CC3)C2)c1	> 20 µM
CN(Cc1ccco1)c1ncncc1-c1cccc(NS(C)(=O)=O)c1	> 20 µM
COC(=O)N1CCC2(CC1)CN(C(=O)Nc1cccc(C#N)c1)C2	> 20 µM
N#CCCn1c(=O)c(-c2ccccc2)nc2cnc(N3CCNCC3)nc21	> 20 µM
N#Cc1cccc(NC(=O)N2CC3(CCN(C(=O)c4cc(C(F)(F)F)cc(C(F)(F)F)c4)CC3)C2)c1	> 20 µM
Cn1cccc1C(=O)N1CCC2(CCCN(Cc3ccccc3)C2)CC1	> 20 µM
O=C(c1cccc(F)c1)N1CCC2(CCCN(Cc3ccncc3)C2)CC1	> 20 µM
COC(=O)N1CCC2(CCCN(C(c3ccccc3)c3ccccc3)C2)CC1	> 20 µM

SMILES	Potency
Cc1ccccc1-c1cc(NCc2ccccc2)ncn1	> 20 µM
COc1ccccc1-c1cncnc1NCCN1CCOCC1	> 20 µM
Cc1ccccc1-c1ccc2ncnc(N(C)Cc3ccco3)c2c1	> 20 µM
CN(C)c1ncc2nc(-c3ccc(Cl)cc3)c(=O)n(CCC#N)c2n1	> 20 µM
COc1ccccc1-c1cncnc1NCc1cccs1	> 20 µM
COCCn1c(=O)c(-c2ccc(OC)cc2)nc2cnc(Nc3ccccc3)nc21	> 20 µM
Cn1c(=O)c(-c2cccs2)nc2cnc(N3CCOCC3)nc21	> 20 µM
FC(F)(F)c1ccccc1-c1nc(NCc2cccs2)c2ccccc2n1	> 20 µM
Cc1cnc(CNc2ncncc2-c2ccc(C(=O)N(C)C)cc2)cn1	> 20 µM
O=S(=O)(c1ccccc1)N1CCC2(CCCN(Cc3nccs3)C2)CC1	> 20 µM
N#CCCn1c(=O)c(-c2ccc(F)cc2)nc2cnc(Oc3ccccc3)nc21	> 20 µM
COc1ccc(-n2c(=O)c(C)nc3cnc(N4CCOCC4)nc32)cc1	> 20 µM
Cc1noc(C)c1C(=O)N1CCC2(CCN(Cc3ccc(C#N)cc3)CC2)CC1	> 20 µM
CN(C)c1ncc2ncc(=O)n(Cc3cccs3)c2n1	> 20 µM
Cn1cccc1C(=O)N1CCC[C@@]2(CCN(c3ccncc3)C2)C1	> 20 µM
COc1ncc2nc(-c3ccccc3)c(=O)n(C[C@H]3CCCO3)c2n1	> 20 µM
COC(=O)N1CCC[C@@]2(CCN(Cc3cc(C(F)(F)F)cc(C(F)(F)F)c3)C2)C1	> 20 µM
O=c1c(CCc2ccccc2)nc2cnc(Oc3ccccc3)nc2n1C1CC1	> 20 µM
CC(=O)N1CCC2(CC1)CCN(c1ccccn1)CC2	> 4 µM
COc1ccc(NC(=O)N2CCC3(CC2)CCN(C(=O)c2ccco2)CC3)cc1	> 20 µM
Cc1ccccc1-c1nc(-n2ccnc2)c2ccccc2n1	> 20 µM
COc1ccc(-c2nc3cnc(N4CCN(C)CC4)nc3n(Cc3cccs3)c2=O)cc1	> 4 µM
Cc1ccccc1-c1ccc2ncnc(NCc3cccs3)c2c1	> 20 µM
O=C(c1cnccn1)N1CCC2(CCCN(c3cccc(-c4ccccc4)c3)C2)CC1	> 20 µM

SMILES	Potency
Cc1cccc(CNc2cc(-c3ccc(N(C)C)cc3)ncn2)c1	> 20 µM
CN(C)Cc1ccccc1-c1nc(N(C)Cc2ccco2)c2ccccc2n1	> 20 µM
CNc1ncnc2ccc(-c3cccc(NS(C)(=O)=O)c3)cc12	> 20 µM
Cc1noc(C)c1-c1nc(Nc2ccccc2)c2ccccc2n1	> 20 µM
CNc1nc(-c2ccccc2C)nc2ccccc12	> 20 µM
Clc1ccccc1-c1cncnc1NCc1cccs1	> 20 µM
O=C(c1ccco1)N1CCC[C@@]2(CCN(Cc3nccs3)C2)C1	> 20 µM
CS(=O)(=O)N1CCC2(CCCN(c3ccccn3)C2)CC1	> 20 µM
CC(C)NC(=O)N1CCC2(CC1)CCN(C(=O)c1cc(C(F)(F)F)cc(C(F)(F)F)c1)CC2	> 20 µM
O=C(Oc1ccccc1)N1CCC2(CC1)CCN(c1ncccn1)CC2	> 20 µM
O=c1c(CCc2ccccc2)nc2cnc(Nc3ccccc3)nc2n1C[C@H]1CCCO1	> 20 µM
CC(C)NC(=O)N1CC[C@@]2(CCCN(C(=O)c3cc(C(F)(F)F)cc(C(F)(F)F)c3)C2)C1	> 20 µM
CCNc1ncc2nc(CCc3ccccc3)c(=O)n(-c3ccc(OC)cc3)c2n1	> 20 µM
CCNc1ncc2nc(-c3cccs3)c(=O)n(-c3ccc(OC)cc3)c2n1	4.09 µM (active)
Cc1cccc(CNc2ncncc2-c2cccnc2)c1	> 20 µM
COc1ccc(NC(=O)N2CC[C@@]3(CCCNC3)C2)cc1	> 20 µM
COCCn1c(=O)cnc2cnc(Oc3ccc(OC)cc3)nc21	> 20 µM
c1ccc(CNc2nc(-c3ccc4c(c3)OCO4)nc3ccccc23)cc1	> 20 µM
CS(=O)(=O)N1CCC[C@@]2(CCN(C(=O)Nc3cccc(C#N)c3)C2)C1	> 20 µM
CCNc1ncc2nc(-c3cccs3)c(=O)n(C[C@H]3CCCO3)c2n1	> 20 µM
COc1ccc(-n2c(=O)c(C)nc3cnc(Nc4cccc(OC)c4)nc32)cc1	> 20 µM
CS(=O)(=O)N1CCC2(CCN(Cc3ccncc3)CC2)CC1	> 4 µM
COCC(=O)N1CCC[C@@]2(CCN(C(=O)Nc3cccc(F)c3)C2)C1	> 20 µM
Cc1noc(C)c1C(=O)N1CCC2(CCN(Cc3cc(C(F)(F)F)cc(C(F)(F)F)c3)CC2)CC1	> 4 µM

SMILES	Potency
CN(C)c1ccc(-c2cc(N(C)Cc3ccco3)ncn2)cc1	> 20 µM
CCNc1ncc2nc(-c3ccc(OC)cc3)c(=O)n(CCOC)c2n1	> 20 µM
O=C(c1cnccn1)N1CCC2(CC1)CN(Cc1cc(C(F)(F)F)cc(C(F)(F)F)c1)C2	> 20 µM
c1cn(-c2ccnc(-c3ccc4c(c3)OCO4)n2)cn1	> 20 µM
O=C(c1cccc(F)c1)N1CCC2(CCCN(c3cccc(-c4ccccc4)c3)C2)CC1	> 20 µM
COc1cccc(-c2ccc3ncnc(NCCc4c[nH]c5ccc(OC)cc45)c3c2)c1	> 20 µM
O=C(Nc1cccc(F)c1)N1CC2(CCN(C(=O)c3csnn3)CC2)C1	> 20 µM
O=C(c1cc(C(F)(F)F)cc(C(F)(F)F)c1)N1CCC2(CCN(Cc3ccncc3)CC2)CC1	> 20 µM
Cc1nc2cnc(Oc3cccc(Cl)c3)nc2n(C[C@H]2CCCO2)c1=O	> 20 µM
COc1ccccc1-c1cc(Nc2ccc(F)cc2)ncn1	> 20 µM
COc1ccc2[nH]cc(CCNc3ncncc3-c3ccc(C(=O)N(C)C)cc3)c2c1	> 20 µM
COC(=O)N1CCC2(CC1)CN(c1ccccc1)C2	> 20 µM
N#Cc1cccc(-c2nc3cnc(Oc4cccc(Cl)c4)nc3n(C3CC3)c2=O)c1	> 20 µM
COCC(=O)N1CCC2(CCCN(c3cccc(-c4ccccc4)c3)C2)CC1	> 20 µM
O=C(c1ccco1)N1CCC[C@@]2(CCN(c3ccncc3)C2)C1	> 20 µM
O=c1c(CCc2ccccc2)nc2cncnc2n1Cc1ccccc1Cl	> 20 µM
CN1CCC2(CC1)CCN(C(=O)c1ccncc1)CC2	> 20 µM
Cc1cnc(CNc2cc(-c3ccccc3C)ncn2)cn1	> 20 µM
COC(=O)N1CCC[C@@]2(CCN(C(=O)NC(C)C)C2)C1	> 20 µM
COc1ccc(-n2c(=O)c(CCc3ccccc3)nc3cnc(N4CCNCC4)nc32)cc1	> 20 µM
CC(=O)N1CCC2(CC1)CN(c1ccncc1)C2	> 20 µM
Cc1noc(C)c1-c1ccc2ncnc(N3CCOCC3)c2c1	> 20 µM
COCC(=O)N1CCC2(CCCN(C(=O)Nc3ccc(OC)cc3)C2)CC1	> 20 µM
Cc1noc(C)c1C(=O)N1CCC2(CCN(Cc3ccccc3)CC2)CC1	> 20 µM

SMILES	Potency
O=S(=O)(c1ccccc1)N1CCC[C@@]2(CCN(Cc3ccccc3)C2)C1	> 20 µM
COc1cccc(Cn2c(=O)c(CCc3ccccc3)nc3cncnc32)c1	> 20 µM
COCC(=O)N1CCC2(CC1)CN(Cc1cc(C(F)(F)F)cc(C(F)(F)F)c1)C2	> 20 µM
COCC(=O)N1CCC2(CC1)CN(C(=O)Nc1ccccc1)C2	> 20 µM
COc1ccc(NC(=O)N2CC[C@@]3(CCCN(C(=O)c4csnn4)C3)C2)cc1	> 20 µM
CCNc1ncc2nc(-c3ccc(Cl)cc3)c(=O)n(-c3ccccc3)c2n1	7.07 µM (active)
O=C(c1ccncc1)N1CCC[C@@]2(CCN(Cc3ccncc3)C2)C1	> 20 µM
CN(C)c1ncc2ncc(=O)n(C3CC3)c2n1	> 20 µM
CN1CCN(c2ncc3nc(-c4cccs4)c(=O)n(CCC#N)c3n2)CC1	15.3 µM
COc1ccc2[nH]cc(CCNc3ncnc4ccc(-c5ccoc5)cc34)c2c1	> 20 µM
Cc1cnc(CNc2ccnc(-c3ccoc3)n2)cn1	> 20 µM
COc1ccc(CNc2ncncc2-c2c(C)noc2C)c(OC)c1	> 20 µM
O=C(c1cc(C(F)(F)F)cc(C(F)(F)F)c1)N1CCC2(CCN(Cc3ccccc3)CC2)CC1	> 20 µM
Cn1cccc1C(=O)N1CCC2(CCCN(C(=O)Nc3cccc(F)c3)C2)CC1	> 20 µM
c1cncc(CNc2ncnc3ccc(-c4ccoc4)cc23)c1	> 20 µM
Cc1noc(C)c1C(=O)N1CCC2(CC1)CN(c1ncccn1)C2	> 20 µM
c1cncc(-c2cncnc2-n2ccnc2)c1	> 20 µM
O=c1c(-c2cccc(Cl)c2)nc2cncnc2n1Cc1ccccc1	> 20 µM
N#CCCn1c(=O)c(-c2ccc(F)cc2)nc2cnc(Oc3cccc(Cl)c3)nc21	> 20 µM
COc1ncc2nc(-c3cccs3)c(=O)n(-c3ccccc3)c2n1	> 4 µM
CCNc1ncc2nc(CCc3ccccc3)c(=O)n(Cc3cccc(OC)c3)c2n1	> 20 µM
COCC(=O)N1CCC[C@@]2(CCN(Cc3cc(C(F)(F)F)cc(C(F)(F)F)c3)C2)C1	> 20 µM
Cc1nc2cnc(N3CCOCC3)nc2n(C[C@H]2CCCO2)c1=O	> 20 µM
COc1ccc(-c2nc3cnc(N4CCNCC4)nc3n(CCC#N)c2=O)cc1	> 20 µM
